Screens from PubChem BioAssay.
Pf growth 48h – inhibits P. falciparum growth in the first generation, 48 h. P. falciparum luciferase growth in erythrocytes, 48 h. Potency, µM (doses to about 28.7 µM), for inactives: at the top dose activity change, negative = inhibition, usual class: inhibitors. 5.9% of 310,000 active. AID 504832; further: potency means the concentration at half of the fitted maximal effect; on the % scale 0 is the no-effect control and ±100 the full control effect
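Growth was read as firefly luciferase luminescence after a 48 h, 37 C, 5% CO2 exposure of compounds to reporter-bearing P. falciparum cultures (0.1% parasitemia, 2% hematocrit final) in Albumax-supplemented RPMI 1640.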
Cycloheximide cs – affects cycloheximide protein synthesis inhibition readout, counter-screen; cell reporter, cycloheximide protein synthesis inhibition counterscreen; max response, %; AID 2314; 12% of 300,000 active; in the data active means max response mostly above about 13%, no sharp cut-off; inactive means mostly below about 14%; further: read at 38.3 µM for the half of the compounds with a filed dose; 0% is about no effect
Shiga toxin inh – inhibitors of Shiga toxin in Vero cells | Vero cells, Shiga toxin protein synthesis inhibition reporter | inhibition, % at 38.7 µM | 9.2% of 290,000 active | AID 2315; in the data active means inhibition mostly above about 28%, no sharp cut-off; inactive means mostly below about 43%; further: 0% is about no effect
HCV inhibitor – HCV inhibition. Huh7.5.1 HCVcc-Cre infection, luciferase reporter, 44 h. Potency, µM (series often up to 41.8 µM), inactives show at the highest dose activity change, negative = inhibition, hits mostly inhibitors. 3.4% of 340,000 active. AID 651820; further: potency means the concentration at half of the fitted maximal effect; on the % scale 0 is the no-effect control and ±100 the full control effect
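HCVcc-Cre virus at an moi near 0.5 was added right after compound to cells cultured 4 h from seeding (1,000 cells/well). Luciferase activity was determined 44 h later, 15 min after substrate addition at RT.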
AMA1 RON2 block – disrupts binding of P. falciparum AMA1 to RON2 | AlphaScreen AMA1-biotinylated RON2 peptide binding | Potency, µM (doses to about 58.2 µM), for the others: at the top dose activity change, negative = inhibition, actives largely listed as inhibitors | 0.2% of 360,000 active;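 further: potency means the concentration at half of the fitted maximal effect; 0% = vehicle wells and -100% = peptide control; nearly all actives have a fitted effect of over 45% in size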
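AMA1 (3D7) with his tag at 25 nM final met compounds first, then biotinylated RON2 peptide at 25 nM; detection used donor plus acceptor beads, 10 µg/mL apiece, read by AlphaScreen after 30 min at room temperature.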
Pf growth 96h – P. falciparum growth inhibition at 96 hours | P. falciparum luciferase reporter growth, 96 h | Potency, µM (highest dose often 28.7 µM), without a hit: at the top dose activity change, negative = inhibition, hits mostly inhibitors | 6.9% of 320,000 active | AID 504834; further: potency means the concentration at half of the fitted maximal effect; on the % scale 0 is the no-effect control and ±100 the full control effect
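Infected RBCs, 2% Hct / 0.05% parasitemia final; luciferase-reporter P. falciparum; cpd 96 h, 37 C, 5% CO2; luciferase detection reagent; luminescence.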
Active calls of the source: *; ? = inconclusive; . = not tested or not shown; [ ] = remark or other dose. This is a sample that favours compounds with a hit; in the whole collection about 21% have one here. Unless noted, the call rests on the fitted dose curve; in most records, active means well fitted curve in the direction sought with a large enough effect; inconclusive means small, poorly fitted or top-dose-only effect, or another doubt; inactive means no such curve, though single readings can be large; an effect the other way counts as inactive or inconclusive.

SMILES	Pf growth 48h	Cycloheximide cs	Shiga toxin inh	HCV inhibitor	AMA1 RON2 block	Pf growth 96h
CCc1ccc(CN(C)C(=O)c2cc(COc3ccc(OC)cc3Cl)on2)nc1	29%	68*	84*	-25%	24%	7%
CCN1N=C(c2ccccc2)Cn2c1nc1ccccc12	.	9	1	?	128%	6.6µM*
c1ccn2cc(-c3ccc4c(c3)OCCO4)nc2c1	425%	4	21	-9%	-3%	26%
COc1ccc(OC)c(C2=Nn3c(nnc3-c3ccccc3C)SC2)c1	.	8	-10	.	.	.
Cc1ccc(CSc2nnc([C@@H]3CCCN3C(=O)OC(C)(C)C)o2)cc1	?	-3	26	22µM*	-10%	?
CC(=O)N1CCN(c2nc(-c3ccco3)c3c(c2C#N)CC(C)(C)SC3)CC1	?	2	-12	13µM*	-22%	?
Cc1ccc(SCC(=O)NC(C)(C)C)cc1	66%	28*	133*	22%	1%	.
CC(c1ccco1)N(C(=O)c1cccc(S(=O)(=O)N(C)C)c1)c1ccccn1 (stereo not given)	19%	-3	4	7%	2%	-3%
CCN(CC(=O)Nc1ccc2c(c1)OCCO2)C(=O)/C=C/c1cccc(C(F)(F)F)c1	.	.	.	-13%	-8%	.
CCOCCn1c(N2CCCC2)nc2c1c(=O)[nH]c(=O)n2C	42%	1	.	5%	12%	?
COc1ccc2cc(C3CC=C(CO)CN3S(=O)(=O)c3ccccc3[N+](=O)[O-])n(C(=O)OC(C)(C)C)c2c1 (stereo not given)	.	.	.	.	-22%	.
CCNc1nnc(CSc2nc3ccccc3s2)s1	74%	37*	60*	-15%	53%	11%
COc1cc(C(=O)Cc2nc3ccccc3n2C)cc(OC)c1OC	?	8	21	-21%	58%	-13%
COc1ccc(C(=O)Nc2cc(OC)cc(OC)c2)cc1	90%	40*	65*	-14%	-8%	.
Cc1cc2oc(=O)cc(-c3cc4ccccc4o3)c2cc1O	7.4µM*	30	14	?	-28%	2.6µM*
COc1ccc(N2C(=O)N3[C@H](c4ccc(Br)cc4)[C@@H]4C(=O)N(C(C)(C)C)C(=O)[C@@H]4[C@]3(Cc3ccccc3)C2=O)cc1	-82%	-1	4	-8%	8%	?
COc1ccccc1CNC(=O)COc1cc2c(c3oc(=O)cc(C)c13)CCC(C)(C)O2	?	-3	-4	3.5µM*	-4%	3.7µM*
COc1ccc(C2(CNC(=O)c3cccc([N+](=O)[O-])c3)CCCCC2)cc1OC	?	-1	-13	-9%	-7%	5.9µM*
O=C(N/N=C/c1cccnc1)c1ccccc1Br	18%	12	47	15%	-2%	-4%
CC1=C(C(=O)Nc2ccccn2)C(c2ccc(Cl)cc2Cl)NC(=S)N1 (stereo not given)	?	35*	111*	-17%	1%	47%
Cc1ccc2cc3c(N)[nH]nc3nc2c1	36%	21*	14	2%	52%	32%
O=C(Nc1c(C(=O)N2CCOCC2)cnn1-c1ccccc1Cl)c1ccco1	7%	1	-11	18%	23%	1%
COCC(=O)N(Cc1cc2cccc(C)c2[nH]c1=O)c1ccccc1	-1%	1	-3	5%	-8%	14%
CC(C)n1cnc2c(Nc3cccc(Cl)c3)nc(NCCCO)nc21	?	6	11	11µM*	-3%	15µM*
CCC(Oc1ccccc1OC)C(=O)Nc1ccc2c(c1)OCCO2 (stereo not given)	29%	16*	27	-8%	-7%	27%
